# BAZ2B inh – blocks human BAZ2B. Q9UIF8. AlphaScreen BAZ2B-H3K14Ac peptide displacement. Potency, µM (series often up to 114 µM), hits mostly inhibitors. 360,000 tested, 4.4% active. AID 504333; also: nearly all actives have a fitted effect of over 60% in size
#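 Protein-peptide AlphaScreen: BAZ2B 50 nM, b-H3K14Ac 50 nM, 1x PBS pH 7.4 + 0.01% Tween-20. Preincubation 30 min RT; cpd 30 min RT (top 110 uM); beads 20 min RT, light-protected.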
# HP1b chromo inh – HP1-beta chromodomain-methylated histone interaction inhibition; AlphaScreen HP1-beta / biotin-H3K9me3 peptide binding; 390,000 tested, 0.56% active; Potency, µM (top dose mostly 114 µM), usual class: inhibitors; P83916; also: nearly all actives have a fitted effect of over 70% in size
#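 AlphaScreen: HP1-beta (50 nM) preformed 30 min with biotin-H3(1-18)K9me3 peptide (50 nM) in PBS pH 7.4, 0.01% Tween-20. Compound added for 30 min at RT, then streptavidin donor/nickel chelate acceptor beads (10 ug/mL) for 30 min.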
# Sfp inh – inhibitors of Bacillus subtilis Sfp phosphopantetheinyl transferase; Q9F4F7; 310,000 tested, 3.5% active; Potency, µM, actives largely listed as inhibitors; Biochemical Sfp PPTase activity, qHTS; AID 1490;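 also: the enzyme is Sfp with the accession as filed and its product quenches rhodamine fluorescence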
#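 Buffer: 50 mM Hepes-Na pH 7.6, 10 mM MgCl2, 0.01% Nonidet P-40, 0.01% BSA. Enzyme 15 nM, pre-exposed to compound 15 min; substrates then added and fluorescence change tracked over 30 min.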
# PLK1 PBD inh – inhibitors of human PLK1 polo-box domain binding; P53350; Plk1 PBD binding of FITC phosphopeptide, fluorescence polarization; Potency, µM, most hits filed as inhibitors; 360,000 tested, 2.8% active; AID 720504; also: series mostly up to about 57 µM; nearly all actives have a fitted effect of over 65% in size
# G9a block – inhibitors of human histone lysine methyltransferase G9a | Potency, µM (highest dose often 102 µM), most hits filed as inhibitors | G9a H3K9 monomethylation, AlphaScreen, 2 h | 350,000 tested, 8.8% active | Q96KQ7; also: nearly all actives have a fitted effect of over 75% in size
#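 Quantitative HTS format: methyltransferase activity on a biotin-tagged H3K9 peptide is measured by AlphaScreen, using a rabbit anti-monomethyl-H3K9 antibody with streptavidin donor and anti-IgG acceptor beads. Final levels are 20 nM enzyme, 500 nM peptide, 20 uM SAM; 2 h RT.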
# JMJD2A Tudor inh – inhibitors of human JMJD2A Tudor domain. O75164. AlphaScreen JMJD2A-Tudor / H3K4me3 peptide binding. Potency, µM (highest dose often 114 µM), hits mostly inhibitors. 390,000 tested, 4.4% active; also: nearly all actives have a fitted effect of over 50% in size
# Target sequence (O75164 whole entry, looked up, the tested form may be a part): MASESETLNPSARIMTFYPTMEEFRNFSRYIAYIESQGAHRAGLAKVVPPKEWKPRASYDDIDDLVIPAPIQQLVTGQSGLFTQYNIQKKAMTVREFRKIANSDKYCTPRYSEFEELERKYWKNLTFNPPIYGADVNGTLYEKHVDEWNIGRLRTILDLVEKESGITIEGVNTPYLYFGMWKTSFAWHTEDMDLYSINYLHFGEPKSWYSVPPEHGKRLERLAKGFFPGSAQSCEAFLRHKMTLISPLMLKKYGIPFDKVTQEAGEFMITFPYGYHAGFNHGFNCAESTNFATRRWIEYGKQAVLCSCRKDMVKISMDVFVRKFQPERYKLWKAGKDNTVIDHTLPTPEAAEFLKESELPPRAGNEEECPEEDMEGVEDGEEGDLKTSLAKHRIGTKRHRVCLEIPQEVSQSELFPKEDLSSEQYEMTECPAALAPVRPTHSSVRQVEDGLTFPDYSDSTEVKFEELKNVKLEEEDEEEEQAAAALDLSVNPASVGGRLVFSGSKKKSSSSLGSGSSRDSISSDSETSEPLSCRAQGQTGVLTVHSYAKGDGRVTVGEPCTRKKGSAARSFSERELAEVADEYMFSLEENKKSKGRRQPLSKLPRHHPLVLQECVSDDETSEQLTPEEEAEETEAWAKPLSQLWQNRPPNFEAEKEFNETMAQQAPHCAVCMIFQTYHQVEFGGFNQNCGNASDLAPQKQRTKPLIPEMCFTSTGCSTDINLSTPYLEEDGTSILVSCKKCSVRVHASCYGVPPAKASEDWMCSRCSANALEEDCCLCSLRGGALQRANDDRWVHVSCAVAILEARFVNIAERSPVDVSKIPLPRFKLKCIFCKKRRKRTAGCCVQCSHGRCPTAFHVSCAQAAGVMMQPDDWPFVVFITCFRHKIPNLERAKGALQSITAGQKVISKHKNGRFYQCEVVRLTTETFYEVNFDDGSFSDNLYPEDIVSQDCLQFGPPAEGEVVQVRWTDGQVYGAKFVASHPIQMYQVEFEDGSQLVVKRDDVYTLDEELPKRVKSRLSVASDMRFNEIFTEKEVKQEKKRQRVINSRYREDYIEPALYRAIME
# A number is an active result; 0 = inactive; ? = inconclusive; - = not tested or not shown; ! = not active in a repeat; [ ] = remark or other dose. This is a sample that favours compounds with a hit; in the whole collection about 12% have one here. Calls follow the shape of the dose curve; as a rule, active = well fitted curve in the direction sought with a large enough effect; inconclusive = small, poorly fitted or top-dose-only effect, or another doubt; inactive = no such curve, though single readings can be large; an effect the other way counts as inactive or inconclusive.
SMILES,BAZ2B inh,HP1b chromo inh,Sfp inh,PLK1 PBD inh,G9a block,JMJD2A Tudor inh
CC(C)CCNC(=O)CSc1nc2ccccc2nc1Cc1ccccc1,0,0,-,-,0,0
CCN(CC)S(=O)(=O)c1ccc(N2CCOCC2)c(NC(=O)C(=O)c2c(-c3ccccc3)cc3ccccn23)c1,0,0,0,0,35.5µM,0
COc1ccc([N+](=O)[O-])c(S(=O)(=O)c2ccc(Cl)cc2)n1,0,0,?,3µM,18µM,0
CCc1nnc(N2C(=N)SCC2=O)s1,79.4µM,0,50.1µM,0,28.2µM,28.2µM
COc1ccc(Cn2c(SCc3ccc(C)cc3)nc3cc(OC)c(OC)cc3c2=N)cc1Cl,?,0,4µM,0,40µM,?
O=[N+]([O-])c1cccc(C=Nc2cc3c(cc2Br)OCCO3)c1,?,0,0,0,50.1µM,?
Cc1[nH]c2ccccc2c1/C=N/Nc1nc2ccccc2[nH]1,28.2µM,?,0,0,39.8µM,44.7µM
Cc1cc(N/N=C(/CCC(=O)O)C(=O)O)nc2ccccc12,?,0,50.1µM,0,3.16µM,?
CC1(C(=O)NS(=O)(=O)c2ccc(Cl)cc2)CCN1C(=O)Cc1cccs1 (stereo not given),-,-,-,0,-,-
Cc1cccc(C)c1NC(=O)CNC(=O)CCNC(=O)c1ccco1,0,0,-,0,?,0
CCOC(=O)c1c(CC(C)C)csc1NC(=O)C(C)C,0,0,0,0,0,0
CCOC(=O)c1sc2nc(N3CCOCC3)c3c(c2c1N)CCC3,0,0,?,0,0,0
O=C(/C(=C/O)N=Nc1ccccc1)c1cccs1,22µM,45µM,0,?,35µM,0[11.4 µM]
CC(=O)c1cccc(NC(=S)N2CCc3ccccc32)c1,0,0,0,?,35µM,0
COc1ccc(S(N)(=O)=O)cc1N(C)S(=O)(=O)c1ccccc1,0,0,0,26.7µM,0,?
BrC(=C\c1ccccc1)/C=N/N1CCN(Cc2ccccc2)CC1,?,?,0,0,45µM,?
COc1cccc(C(c2nnnn2CCc2ccccc2)N2CCN(c3ccccc3)CC2)c1OC (stereo not given),0,0,0,29.9µM,?,0[11.4 µM]
Cc1ccc(CCC(=O)Nc2nccs2)o1,?,0,79µM,0,0,0
O=C(O)/C=C/C(=O)Nc1ccccc1C(=O)Nc1ccccc1,0,0,79µM,0,?,0
CC(=O)OC[C@@H]1CN(Cc2cccc(C(F)(F)F)c2)C[C@H](n2cnc3c(NCc4ccco4)ncnc32)O1,-,-,-,0,-,-
COc1ccc(N2CC3=C(C2=O)C(c2ccc(Br)cc2)NC(=O)N3C)cc1 (stereo not given),0,0,-,-,0,0
CC(C)C[C@H](NC(=O)C1CC(=O)N(c2ccc3c(c2)OCCO3)C1)C(=O)N1CCCCC1 (stereo not given in full),0,0,0,0,0,0
O=C(CCc1ccccc1)N1CCc2c([nH]c3ccccc23)C1c1ccc(F)cc1 (stereo not given),?,0,-,-,0,?
Cc1c(C(=O)N/N=C/c2ccc(N3CCOCC3)cc2)nc2ccccn12,0,0,0,0,0,0
CCCCN(CC)CCCNC(=O)c1sc2nc3n(c(=O)c2c1C)CCCCC3,0,0,-,-,8.9µM,0
SMILES,BAZ2B inh,HP1b chromo inh,Sfp inh,PLK1 PBD inh,G9a block,JMJD2A Tudor inh
CCCN1CCC(=O)N(CCSc2ccc(NC(C)=O)cc2)CC1,0,0,0,0,0,0
CC(C)Oc1ccc(CNCC2(O)CCOC(C)(C)C2)cc1 (stereo not given),?,?,0,29.9µM,8.91µM,2.24µM
CC1CN(CCOc2ccccc2C(C)C)CC(C)O1 (stereo not given),?,?,?,0,10µM,22µM
O=C(c1ccc2c(=O)n(Cc3ccco3)c(=S)[nH]c2c1)N1CCN(Cc2ccc3c(c2)OCO3)CC1,-,0,-,-,-,?
COc1cccc(-c2nnc3n(Cc4ccccc4Cl)c(=O)c4ccccc4n23)c1O,0,0,-,-,0,0
CSc1ncc(Cl)c(C(=O)Nc2nnc(SC/C=C/c3ccccc3)s2)n1,0,0,0,?,?,0
Cn1c(=O)c2ncn(CC(=O)NC3CCCCCC3)c2n(C)c1=O,0,0,0,0,14µM,0
O=c1cc(N2CCCCC2)c(-c2ccccc2)nn1Cc1cccc(Cl)c1,0,0,35µM,0,0,0
O=C(NCCc1ccccc1)C1CCN(Cc2ccccc2F)CC1,56µM,25µM,0,0,7.9µM,2.5µM
COc1ccc(N2CC(O)=C(c3nc(-c4ccccc4)cs3)C2=N)cc1,0,0,0,13.4µM,0,0[11.4 µM]
CCN1CCN(C(=O)c2cc(-c3ccc(Cl)s3)nc3ccccc23)CC1,0,0,0,0,-,0
O=C(/C=C/c1ccco1)N/C(=C\c1ccco1)C(=O)NCCc1nc2ccccc2[nH]1,?,0,50µM,0,45µM,?
COCCn1c(SCC(=O)Nc2ccccc2OC)nc2ccccc21,0,0,0,0,0,0
C/C(=N/NC(=O)c1cc(O)c(O)c(O)c1)c1ccc([N+](=O)[O-])cc1,40µM,?,3.2µM,?,7.1µM,45µM
CCc1nnc(NC(=O)c2ccc(S(=O)(=O)N3CCCC(C)C3)cc2)o1 (stereo not given),89µM,0,0,0,0,0
COc1ccc(-c2nc3c(c4c2C[C@H](c2ccccc2)OC4)CN(C(=O)NCCc2c[nH]c4ccccc24)CC3)c(C)c1,-,-,0,-,-,-
C/C(=N\Nc1ccc([N+](=O)[O-])cc1[N+](=O)[O-])C(C)(C)C(C(=O)O)C(=O)O,?,0,0,0,?,22µM
COc1ccc2c(c1)-c1nc(NC(=O)c3ccco3)sc1CC2,0,0,0,?,25µM,0
CCOC(=O)c1cc2n(c1/N=C/N(C)C)-c1ccccc1C2=O,0,0,7.9µM,?,?,0
Cc1cc(C)c2c(CC(=O)Nc3nnc(C(C)C)s3)coc2c1,0,0,-,-,0,0
CCOc1ccc(C(=O)NC(=S)NCc2cccnc2)cc1,0,0,0,0,1µM,0
O=C(CN1C(=O)NC2(CCCCCC2)C1=O)NCc1ccc(Cl)cc1,-,0,-,0,-,0
CCc1nn(CC(=O)NCCCN2CCN(C)CC2)c(=O)c2cc3sc(C)cc3n12,0,0,0,0,-,0
COc1ccc(N2CCN(C(C)C(=O)N3CCc4ccccc43)CC2)cc1 (stereo not given),?,?,0,0,39.8µM,?
Cc1cccc(CNc2ncncc2-c2cccc(C#N)c2)c1,-,-,0,-,-,-
CCCCn1c(N)c(N(CC(C)C)C(=O)CSCC(=O)Nc2cccc(C)c2)c(=O)[nH]c1=O,0,0,-,0,0,0
C/C(=N/Nc1ccc(C(=O)O)cc1)c1ccc2c(c1)Nc1ccccc1S2,-,?,-,30µM,-,?

# Bioassay records as filed in PubChem.
